An excerpt weighted towards active compounds, which were near 19% of everything screened.
TDP1 cell CPT – qHTS for Inhibitors of human tyrosyl-DNA phosphodiesterase 1 (TDP1): qHTS in cells in presence of CPT | chicken DT40 Tdp1-/-;hTDP1 cells + 20 nM CPT, ATP luminescence, 48 h | Potency, µM (highest dose often 46.2 µM), for inactives: at the highest dose activity change, negative = growth inhibition, hits mostly inhibitors | AID 686979, 2013 | actives 12% (n = 420,000); note: nearly all actives have a fitted effect of over 55% in size
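Cell growth measured by CellTiter-Glo luminescence after a minimum 48 h, 37 C compound exposure with 20 nM CPT in Tdp1-knockout DT40 cells stably expressing hTDP1, seeded 400/well; qHTS titration format.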
TDP1 cell noCPT – qHTS for Inhibitors of human tyrosyl-DNA phosphodiesterase 1 (TDP1): qHTS in cells in absence of CPT; Potency, µM (highest dose often 46.2 µM), inactives show at the highest dose activity change, negative = growth inhibition, hits mostly inhibitors; DT40 Tdp1-/- hTDP1 cells, no CPT, ATP luminescence, 48 h; AID 686978, 2013; actives 15% (n = 420,000); note: nearly all actives have a fitted effect of over 55% in size
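Growth kinetics read by CellTiter-Glo luminescence after ≥48 hr at 37 °C. Cells: DT40 Tdp1-/- stably carrying human TDP1, 400 per well, compound exposure in the absence of CPT (DMSO vehicle).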
Gal4-VP16 FLuc – VP16 counterscreen qHTS for inhibitors of ROR gamma transcriptional activity; Drosophila S2 Gal4-VP16 UAS-luciferase, luminescence, 20 h; Potency, µM (titrated, usually from 53.6 µM), without a hit: at the highest dose activity, negative = inhibition, actives largely listed as inhibitors; actives 3.5% (n = 310,000);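 note: Gal4-VP16 expression switched on by copper sulfate through the metallothionein promoter; nearly all actives have a fitted effect of over 50% in size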
TDP1 inh – qHTS Assay for Inhibitors of Tyrosyl-DNA Phosphodiesterase (TDP1). Tyrosyl-DNA phosphodiesterase 1 (Homo sapiens), Q9NUW8. recombinant TDP1, AlphaScreen DNA substrate cleavage. Potency, µM (titrated, usually from 130 µM), for the others: at the highest dose activity change, negative = inhibition, hits mostly inhibitors. actives 0.28% (n = 350,000). AID 485290, 2010; note: nearly all actives have a fitted effect of over 40% in size
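E. coli-derived human Tdp1, 1 nM final. Cpd preinc 15 min RT; substrate 15 nM final, 5 min RT; AS bead mix 10 ug/ml final, 10 min RT. Signal loss = tyrosine-FITC cleavage. No-enzyme wells = max signal.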
RORg inh – qHTS for inhibitors of ROR gamma transcriptional activity; Nuclear receptor ROR-gamma (Mus musculus), P51450; Drosophila S2 Gal4-RORgamma UAS-luciferase reporter, 20 h; Potency, µM (top dose mostly 53.6 µM), for inactives: top-dose activity change, negative = inhibition, actives largely listed as inhibitors; actives 5.4% (n = 310,000); AID 2551, 2010; note: nearly all actives have a fitted effect of over 60% in size
Target sequence (P51450 whole entry, looked up, the tested form may be a part): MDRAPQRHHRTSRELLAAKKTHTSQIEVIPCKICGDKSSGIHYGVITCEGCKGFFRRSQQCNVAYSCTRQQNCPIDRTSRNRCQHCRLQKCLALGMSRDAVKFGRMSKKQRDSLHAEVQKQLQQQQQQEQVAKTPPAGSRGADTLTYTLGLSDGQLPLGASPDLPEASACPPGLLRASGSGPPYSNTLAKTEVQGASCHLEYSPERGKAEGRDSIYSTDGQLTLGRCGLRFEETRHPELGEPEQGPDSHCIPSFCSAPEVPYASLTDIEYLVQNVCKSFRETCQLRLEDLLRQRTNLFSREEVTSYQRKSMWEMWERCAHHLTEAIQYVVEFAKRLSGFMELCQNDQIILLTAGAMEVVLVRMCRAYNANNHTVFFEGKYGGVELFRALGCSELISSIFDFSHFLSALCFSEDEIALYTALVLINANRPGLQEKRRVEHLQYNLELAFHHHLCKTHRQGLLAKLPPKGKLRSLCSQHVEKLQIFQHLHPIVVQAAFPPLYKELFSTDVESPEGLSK
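In this cell-based reporter format, copper sulfate (700 uM final) drives Gal4–ROR gamma fusion expression from a metallothionein promoter in Drosophila Schneider cells; compounds preincubated 1 hr, reporter read after 20 hr at ambient temperature.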
* marks the source's active call; other numbers are inactive results. Calls come from the whole dose curve; as a rule, active = well fitted curve in the direction sought with a large enough effect; inconclusive = small, poorly fitted or top-dose-only effect, or another doubt; inactive = no such curve, though single readings can be large; an effect the other way counts as inactive or inconclusive. % is set by controls: 0 for no effect and ±100 for the full control effect; potency is the fitted concentration of half-maximal effect.

What do the screens show for `Cc1ccnc(NC(=O)c2ccc([N+](=O)[O-])s2)c1`?
TDP1 cell CPT: 16µM*; TDP1 cell noCPT: inconclusive; Gal4-VP16 FLuc: inconclusive; TDP1 inh: 5%; RORg inh: -104%

Results for CCCCN(C)C(=O)c1ccc2c(c1)N(Cc1ccc(F)cc1)C(=O)c1ccccc1S2(=O)=O ?
TDP1 cell CPT: 16µM*; TDP1 cell noCPT: 16µM*; TDP1 inh: 5%

What do the screens show for `COc1ccc2c([N+](=O)[O-])c(N3CCOCC3)[nH]c2c1`?
TDP1 cell CPT: -9%; TDP1 cell noCPT: -3%

Results for Cc1nn(-c2cc(N3CCCCCC3)ccc2[N+](=O)[O-])c(=O)c2ccccc12 ?
TDP1 cell CPT: -28%; TDP1 cell noCPT: -28%; Gal4-VP16 FLuc: 14%; TDP1 inh: 4%; RORg inh: 39%

How did O=C(Nc1nnc(-c2ccc(F)cc2)o1)c1cccc([N+](=O)[O-])c1 do in these assays?
TDP1 cell CPT: 3.7µM*; TDP1 cell noCPT: 3.3µM*; Gal4-VP16 FLuc: 0.79µM*; TDP1 inh: 4%; RORg inh: 0.4µM*

What do the screens show for `Cc1cc(/C=N/n2cnnc2)c(C)n1-c1ccc(OCc2ccccc2F)cc1`?
TDP1 cell CPT: 21µM*; TDP1 cell noCPT: 13µM*; Gal4-VP16 FLuc: inconclusive; TDP1 inh: 5%; RORg inh: -36%

How did COc1ccc(-n2c(=S)[nH]c3cc(C(=O)NCc4ccco4)ccc3c2=O)cc1OC do in these assays?
TDP1 cell CPT: -20%; TDP1 cell noCPT: -25%; Gal4-VP16 FLuc: 2%; TDP1 inh: -2%; RORg inh: -19%

How did CN(c1ccccc1)S(=O)(=O)c1cccc(C(=O)Nc2ncn[nH]2)c1 do in these assays?
TDP1 cell CPT: -17%; TDP1 cell noCPT: 7%; Gal4-VP16 FLuc: inconclusive; RORg inh: 8.9µM*

Results for COc1ccccc1CNC(=O)COC(=O)c1ccco1 ?
TDP1 cell CPT: -13%; TDP1 cell noCPT: -1%; TDP1 inh: -4%

How did c1ccc(-c2nn3c(Cn4nnc5ccccc54)nnc3s2)nc1 do in these assays?
TDP1 cell CPT: -15%; TDP1 cell noCPT: inconclusive; Gal4-VP16 FLuc: 3%; TDP1 inh: -7%; RORg inh: 10%

Results for Cn1nc(C(F)(F)F)c(-c2ccc(Br)cc2)c1NC(=O)c1cccnc1 ?
TDP1 cell CPT: inconclusive; TDP1 cell noCPT: 13µM*; Gal4-VP16 FLuc: 6%; TDP1 inh: 3%; RORg inh: 45%

Results for NS(=O)(=O)c1ccc(N/N=C/c2cn(-c3ccccc3)nc2-c2ccccc2)c([N+](=O)[O-])c1 ?
TDP1 cell CPT: 4.1µM*; TDP1 cell noCPT: 12µM*; Gal4-VP16 FLuc: -2%; TDP1 inh: 0%; RORg inh: 4%

What do the screens show for `O=c1c2ccccc2cnn1Cc1cccc(Br)c1`?
TDP1 cell CPT: 2%; TDP1 cell noCPT: -19%; Gal4-VP16 FLuc: -18%; TDP1 inh: 2%; RORg inh: 20%

Results for COc1ccc(NC(=O)C/C(C)=N/NC(=O)CCc2ccccc2)c(OC)c1 ?
TDP1 cell CPT: 0%; TDP1 cell noCPT: 15%; Gal4-VP16 FLuc: 5%; RORg inh: inconclusive

Results for O=C(COc1ccc(Cl)cc1Br)NCC(c1ccco1)N1CCCC1 (stereo not given) ?
TDP1 cell CPT: inconclusive; TDP1 cell noCPT: 18µM*; TDP1 inh: 5%

How did NC(=O)c1ccc(NC(=O)C2COc3ccccc3O2)cc1 (stereo not given) do in these assays?
TDP1 cell CPT: 5%; TDP1 cell noCPT: 13%; Gal4-VP16 FLuc: 27%; RORg inh: 26%
